From PubChem BioAssay (Tox21)
Values joined by “and” are separate entries in the source; they are usually repeats but may differ in a detail not shown here. Identical values can stand only once. Inconclusive results are not listed. The source holds several records for some structures; these can differ, active in one and inactive in another. Active and inactive are the calls of the source. Unless noted, calls follow the shape of the dose curve; as a rule, active = well fitted curve in the direction sought with a large enough effect in the repeat runs; inconclusive = weak or mixed curves; inactive = no such curve, though single readings can be large; an effect the other way counts as inactive or inconclusive.

How the values were obtained:
[1] = qHTS assay for small molecule agonists of the p53 signaling pathway (AID 651631; calls by dose curve; also: nearly all actives have a fitted effect of over 15% in size; also: potency is read from the fitted curve at half-maximal effect)
In short: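 Fluorescence intensity from cleaved LiveBLAzer B/G substrate (2 h, room temperature) served as the signal. Beforehand, HCT-116 reporter cells bearing p53 response elements were treated 16 h at 37 °C with DMSO-dissolved compounds.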

[2] = qHTS assay for small molecule agonists of the p53 signaling pathway - cell viability (AID 651633; calls by dose curve;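 also: p53RE-bla HCT reporter cells with a stable beta-lactamase p53 reporter; series mostly up to about 83 µM; nearly all actives have a fitted effect of over 30% in size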)
In short: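 Viability counter-read: CellTiter-Glo luminescence (30 min, room temperature) in the same p53RE-bla plates. These plates had been exposed to compounds for 16 h at 37 C.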

[3] = qHTS assay for small molecules that induce genotoxicity in human embryonic kidney cells expressing luciferase-tagged ATAD5 - cell viability (AID 651634; calls by dose curve; also: nearly all actives have a fitted effect of over 25% in size; also: potency is read from the fitted curve at half-maximal effect)
In short: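 Quantitative high-throughput format. HEK293T cells expressing ATAD5 fused to luciferase were plated at 2,000 cells/well and treated 15.5 hr with compound versus DMSO. Viability was determined by fluorescent live-cell protease substrate, 30 min at 37C.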

[4] = qHTS assay to test for compound auto fluorescence at 590 nm (red) in HepG2 cells (AID 720674)
In short: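 1 hr compound incubation on HepG2 cells, 37 C, 5% CO2; plate read ex 540 nm / em 590 nm; intensities reported as Rose Bengal sodium equivalents.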

[5] = qHTS assay to test for compound auto fluorescence at 535 nm (green) in HepG2 cells (AID 720675)
[6] = qHTS assay to test for compound auto fluorescence at 460 nm (blue) in HEK293 cells (AID 720678)
In short: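 HEK293 cells (2,000/well, medium with 10% dialyzed FBS) attached 4-5 hr, then exposed to compound overnight at 37C, 5% CO2. Blue fluorescence read at 405/460 nm, with triamterene as reference fluorophore.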

[7] = qHTS assay to test for compound auto fluorescence at 590 nm (red) in HEK293 cells (AID 720679)
In short: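 HEK293 cells (2,000/well, 10% dialyzed FBS) attached 4-5 hr, then dosed with compound or DMSO and incubated overnight at 37C, 5% CO2. Red fluorescence read at 540/590 nm, Rose Bengal sodium as reference fluorophore.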

[8] = qHTS assay to test for compound auto fluorescence at 535 nm (green) in HEK293 cells (AID 720680)
[9] = qHTS assay to test for compound auto fluorescence at 460 nm (blue) in HEK293 cell free culture (AID 720681)
In short: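 Blue fluorescence (Ex 405/Em 460 nm, triamterene-equivalent) was read immediately after pin transfer of compound or DMSO into medium (DMEM, 10% FBS) without cells.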

[10] = qHTS assay to test for compound auto fluorescence at 535 nm (green) in HEK293 cell free culture (AID 720682)
In short: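 Intrinsic compound fluorescence is measured in culture medium containing 10% FBS, with excitation at 485 nm and detection at 535 nm, referenced to fluorescein.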

[11] = qHTS assay to test for compound auto fluorescence at 590 nm (red) in HEK293 cell free culture (AID 720683)
In short: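 Red-channel autofluorescence of compounds in culture medium (DMEM, 10% FBS), no cells, measured at 540/590 nm. Rose Bengal sodium is the reference fluorophore for equivalence.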

[12] = qHTS assay to test for compound auto fluorescence at 590 nm (red) in HepG2 cell free culture (AID 720684)
In short: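 No cells present: MEM + 10% FBS only. Compound pinned in, red label read (540/590 nm). Activity = fluorescence equivalent to Rose Bengal sodium.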

[13] = qHTS assay to test for compound auto fluorescence at 460 nm (blue) in HepG2 cell free culture (AID 720685)
In short: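 Cell-free plates of MEM plus 10% FBS received 23 nL compound or DMSO vehicle; blue-channel (405/460 nm) intensity scored against triamterene as reference fluorophore.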

[14] = qHTS assay to test for compound auto fluorescence at 535 nm (green) in HepG2 cell free culture (AID 720686)
[15] = qHTS assay to test for compound auto fluorescence at 460 nm (blue) in HepG2 cells (AID 720687)
In short: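 Blue-channel autofluorescence (Ex/Em 405/460 nm, triamterene-equivalent) was measured after 1 hr compound exposure at 37 C, 5% CO2. Cells were HepG2, plated overnight at 37 C in MEM plus 10% FBS.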

[16] = qHTS assay for small molecules that induce genotoxicity in human embryonic kidney cells expressing luciferase-tagged ATAD5 (AID 651632); also: nearly all actives have a fitted effect of over 15% in size
In short: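 Test compounds were delivered by pin tool onto HEK293T reporter cells (2,000/well) expressing ATAD5 fused to luciferase. After 16 hr at 37C, 5% CO2, Amplite was added for 30 min at room temperature and luminescence was measured.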

[17] = qHTS assay for small molecule disruptors of the mitochondrial membrane potential - cell viability (AID 720634; calls by dose curve;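 also: human HepG2 liver cancer cells; series mostly up to about 83 µM; nearly all actives have a fitted effect of over 20% in size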)
In short: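 Same-well counter-screen: following the MMP dye addition, CellTiter-Glo was added to 1 hr compound-treated HepG2 cells and luminescence read after 30 min at room temperature.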

[18] = molecular target: Glucocorticoid receptor (Homo sapiens) (UniProt P04150); experiment: qHTS assay to identify small molecule agonists of the glucocorticoid receptor (GR) signaling pathway (AID 720691; active = well fitted activation curve with a large enough effect in the signal ratio in the repeat runs, not every such curve was filed as active; the % refers to the signal ratio)
In short: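 A HeLa cervical cancer line expressing GR and a glucocorticoid response element-driven beta-lactamase gene is treated with compounds for 18 h; LiveBLAzer B/G FRET substrate is then applied and fluorescence read.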

[19] = molecular target: Glucocorticoid receptor (Homo sapiens) (UniProt P04150); experiment: qHTS assay to identify small molecule antagonists of the glucocorticoid receptor (GR) signaling pathway (AID 720692; active = well fitted inhibition curve with a large enough effect in the signal ratio in the repeat runs, not every such curve was filed as active; the % refers to the signal ratio)
In short: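 GRE-bla HeLa line, dex-stimulated (5 nM final). Compound exposure 18 h, 37 C. Beta-lactamase FRET read after 2 h RT substrate.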

[20] = qHTS assay for small molecule disruptors of the mitochondrial membrane potential (AID 720635); also: potency is read from the fitted curve at half-maximal effect
In short: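 Mitochondrial membrane potential tracked with Mito-MPS dye, red aggregates (ex 540/em 590 nm) against green monomers (ex 490/em 535 nm). Compound treatment 1 hr at 37C, dye 30 min in HepG2.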

Measured: Potency

Chain of Glucocorticoid receptor (Homo sapiens) (P04150 whole entry, looked up): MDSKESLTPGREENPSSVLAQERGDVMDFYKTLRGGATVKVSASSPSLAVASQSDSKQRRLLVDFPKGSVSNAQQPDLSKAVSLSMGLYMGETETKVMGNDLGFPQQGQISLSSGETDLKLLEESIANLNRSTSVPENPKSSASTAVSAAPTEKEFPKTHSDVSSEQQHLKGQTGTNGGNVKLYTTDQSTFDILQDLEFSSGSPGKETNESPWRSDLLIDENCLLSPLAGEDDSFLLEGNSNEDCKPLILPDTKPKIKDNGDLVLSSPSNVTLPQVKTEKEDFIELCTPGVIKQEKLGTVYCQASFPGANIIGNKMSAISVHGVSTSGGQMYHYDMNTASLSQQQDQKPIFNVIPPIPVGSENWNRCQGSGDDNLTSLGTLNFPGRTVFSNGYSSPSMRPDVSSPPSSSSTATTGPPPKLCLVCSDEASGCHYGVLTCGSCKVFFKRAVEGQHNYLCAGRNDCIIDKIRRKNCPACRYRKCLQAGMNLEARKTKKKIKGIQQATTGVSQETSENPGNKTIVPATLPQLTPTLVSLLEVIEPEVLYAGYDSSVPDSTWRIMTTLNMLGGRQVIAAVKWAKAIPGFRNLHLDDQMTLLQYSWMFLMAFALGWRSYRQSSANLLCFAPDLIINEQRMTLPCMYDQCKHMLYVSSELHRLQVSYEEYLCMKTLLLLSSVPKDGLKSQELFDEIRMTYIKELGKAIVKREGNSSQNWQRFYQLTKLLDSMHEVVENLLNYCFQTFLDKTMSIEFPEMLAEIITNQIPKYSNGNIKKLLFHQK

c1ccc2c(c1)-c1cccc3cccc-2c13
not listed: [16] | [17] | [18] | [19] | [20]
inactive: all other assays above

O=C(O)c1cc(Cl)ccc1Cl
not listed: [2] | [19] | [20]
inactive: all other assays above

Clc1ccc(Cl)c(Cl)c1
not listed: [6] | [16] | [18] | [19] | [20]
inactive: all other assays above

Nc1cccc2ccccc12
not listed: [3] | [15] | [16] | [18] | [19] | [20]
inactive: all other assays above

OC[P+](CO)(CO)CO
not listed: [2] | [20]
inactive: all other assays above

O=C(NCNC(=O)NC1C(=O)NC(=O)N1CO)NC1C(=O)NC(=O)N1CO (stereo not drawn)
not listed: [3] | [9] | [20]
inactive: all other assays above

CCCCC(CC)COC(=O)c1c(Br)c(Br)c(Br)c(Br)c1C(=O)OCC(CC)CCCC (stereo not drawn)
not listed: [3] | [6] | [18] | [20]
inactive: all other assays above

CC(C)(C)OOC(C)(C)CCC(C)(C)OOC(C)(C)C
not listed: [3] | [16] | [18]
inactive: all other assays above

CCCCCCCCP(=O)(O)O
not listed: [2] | [18] | [20]
inactive: all other assays above

CCCN(CCC)c1c([N+](=O)[O-])cc(C(C)C)cc1[N+](=O)[O-]
active: [20] 12.2 µM
not listed: [3] | [6] | [18] | [19]
inactive: all other assays above

O=S(=O)(Cl)Cl
not listed: [3] | [19] | [20]
inactive: all other assays above

C[C@@H]1C[C@@H]([C@H](O)CC2CC(=O)NC(=O)C2)C(=O)[C@@H](C)C1
active: [3] 1.33 µM and 271 nM
11.9 µM (active) and inactive: [1]
not listed: [2] | [6] | [16] | [18] | [19] | [20]
inactive: all other assays above
